Screens: PubChem BioAssay, Sanford-Burnham Center for Chemical Genomics
Sampled rows, rich in hits. Any-hit rate of the full collection: about 3%.
SENP6 block = SENP6 protease inhibitors, primary screen, biochemical, luminescence, uHTS. Recombinant SENP6 catalytic domain, aminoluciferin luminescence. inhibition, % at 10 µM. 330,000 compounds, 1.8% hits;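 active = inhibition above about 50% at the single tested dose, limit read from the data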
Target sequence (Q9GZR1 628-1112 limits assumed): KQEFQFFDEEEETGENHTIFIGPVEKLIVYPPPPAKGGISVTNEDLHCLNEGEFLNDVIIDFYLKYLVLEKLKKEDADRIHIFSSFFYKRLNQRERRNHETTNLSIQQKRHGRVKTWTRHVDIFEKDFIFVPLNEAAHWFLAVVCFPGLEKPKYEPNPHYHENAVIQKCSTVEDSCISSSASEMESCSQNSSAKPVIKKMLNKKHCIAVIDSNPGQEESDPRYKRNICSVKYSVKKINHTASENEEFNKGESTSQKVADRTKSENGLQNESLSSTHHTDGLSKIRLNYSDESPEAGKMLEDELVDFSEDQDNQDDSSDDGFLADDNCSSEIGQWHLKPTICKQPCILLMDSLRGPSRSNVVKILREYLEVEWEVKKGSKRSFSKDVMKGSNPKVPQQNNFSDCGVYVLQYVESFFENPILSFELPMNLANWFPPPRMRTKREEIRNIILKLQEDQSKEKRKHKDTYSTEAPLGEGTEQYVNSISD
SENP8 block-1 = human SENP8 protease inhibitors, primary screen, biochemical, fluorescence, Nedd8 protein substrate, uHTS | Sentrin-specific protease 8 (Homo sapiens), Q96LD8 | recombinant SENP8 | inhibition, % at 20 µM | 360,000 compounds, 0.64% hits | AID 602440, 2012; in the data active = inhibition mostly above about 40%, no sharp cut-off; inactive = mostly below about 27%
SENP8 block-2 = SENP8 protease inhibitors, primary screen, biochemical, luminescence | inhibition, % at 10 µM | 330,000 compounds, 1.2% hits | Sentrin-specific protease 8 (Homo sapiens), Q96LD8 | purified SENP8, Z-RLRGG-aminoluciferin cleavage; in the data active = inhibition above about 50%
SENP7 inh = SENP7 protease inhibitors, primary screen, biochemical, luminescence, uHTS; 330,000 compounds, 1.5% hits; recombinant SENP7, Z-RLRGG-aminoluciferin luminescence, 40 min; inhibition, % at 5 µM;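 active = inhibition above about 50% at the single test dose, limit read from the data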
PPC-1+TRAIL kill = compounds killing PPC-1 cancer cells with TRAIL present, primary screen, TRAIL potentiator project, ATPLite luminescence, uHTS. PPC-1 cells + TRAIL, ATPLite viability luminescence. cell killing (% activity), % at 4 µM or 5 µM. 220,000 compounds, 0.41% hits. AID 1443, 2008;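 active = cell killing above 50% in the first pass at 4 µM, then a duplicate retest at 5 µM averaging 50% or more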
TRAIL sens C8 = viability loss with TRAIL in NB7+C8 cells, primary screen, TRAIL sensitizer project, cell-based, ATPlite luminescence. inhibition (viability loss, TRAIL sensitization), % at 10 µM. 360,000 compounds, 1% hits;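 active = compounds causing at least 50% loss of cell viability in the single-dose screen, relative to plate controls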
SENP8 conf = SENP8 protease inhibitors, retest, confirmation, biochemical, luminescence, single concentration; shares compounds with SENP7 inh; inhibition, % at 12.5 µM; Recombinant SENP8, Z-RLRGG-aminoluciferin luminescence, 60 min; 6,200 compounds, 40% hits;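 active = mean inhibition across replicates above about 50%, limit read from the data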
SENP6 conf = SENP6 protease inhibitors, confirmation, biochemical, luminescence, single concentration; recombinant SENP6, Z-RLRGG-aminoluciferin luminescence; 6,200 compounds, 58% hits; AID 488915, 2010; inhibition, % at 12.5 µM; shares compounds with SENP7 inh
SENP7 confirm = SENP7 protease inhibitors, retest, confirmation, biochemical, luminescence, single concentration. recombinant SENP7, Z-RLRGG-aminoluciferin luminescence, 40 min. 6,200 compounds, 69% hits. AID 488917, 2010. inhibition, % at 12.5 µM. shares compounds with SENP7 inh
Casp3 SENP sel = caspase-3 protease inhibitors, confirmation, selectivity assay for SENP inhibitor project, biochemical, single concentration. purified caspase-3, Z-DEVD-aminoluciferin luminescence, 60 min. shares compounds with SENP7 inh. inhibition, % at 12.5 µM. 6,200 compounds, 60% hits;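 active = mean inhibition above about 50%, limit read from the data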
SENP luc ctr = luminescence interference (SENP counter-screen); shares compounds with SENP7 inh; Pre-incubated SENP8/Z-RLRGG-aminoluciferin, luciferase luminescence interference; inhibition, % at 12.5 µM; 6,200 compounds, 39% hits;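 active = mean inhibition above about 50% when retested at one dose, limit read from the data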
A number is an active result; n = inactive; x = not tested or not shown.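 Rule for the calls, unless noted: active = mean inhibition above about 50% in the one-dose retest (limit read from the data); inactive = the rest.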

SMILES	SENP6 block	SENP8 block-1	SENP8 block-2	SENP7 inh	PPC-1+TRAIL kill	TRAIL sens C8	SENP8 conf	SENP6 conf	SENP7 confirm	Casp3 SENP sel	SENP luc ctr
Cn1cccc1C(=O)OCc1csc(-c2ccccc2)n1	88	n	94	100	n	n	n	98	102	93	89
COC(=O)c1ccc(CN2CCc3ccccc32)cc1	n	n	n	n	x	n	x	x	x	x	x
CC(=O)O[C@@H]1C[C@@]2(C)[C@@H](CC[C@H]2[C@@H](C)/C=C\CC(C)C)C2=C[C@@H](O)[C@@]3(O)C[C@@H](O)[C@H](O)C[C@]3(CO)[C@]21O	x	n	x	x	x	n	x	x	x	x	x
CC1OC(Nc2cccc3ccccc23)C(O)C(O)C1O (stereo not given)	95	n	89	n	n	n	n	52	n	n	n
O=C(O)c1ccc(/C=C/C(=O)c2ccc3c(c2)OCCCO3)cc1	60	n	n	n	x	n	70	57	74	n	78
O=C(Nc1ccnc(=O)[nH]1)c1sc2ccccc2c1Cl	74	n	52	54	n	n	n	n	n	n	n
CCc1ccc(C(=O)/C=C2\Sc3ccccc3NC2=O)cc1	70.0	n	n	n	n	n	69.0	68.0	87.8	61.1	n
O=C(NC(=O)c1ccc(Cl)cc1)OC1CCCCC1	n	n	n	n	n	n	x	x	x	x	x
CC(/C=C1\SC(=S)N(NS(=O)(=O)c2ccc(C)cc2)C1=O)=C\c1ccccc1	n	n	84	n	n	n	n	84	n	n	n
Cc1nc(-c2cccc(Br)c2)ccc1C(=O)O	n	n	n	58	n	n	55	51	81	88	65
CC(=O)c1cccc(NC(=S)Nc2cccc3ccccc23)c1	83.9	n	61.6	n	x	n	n	n	n	n	n
O=C(NCC(c1ccco1)N1CCCC1)c1cn(-c2ccccc2)nc1-c1ccc(F)cc1 (stereo not given)	n	n	n	n	x	n	x	x	x	x	x
O=C(NCc1ccccn1)c1ccc(CNS(=O)(=O)c2cccc(Cl)c2)cc1	n	n	n	n	n	n	x	x	x	x	x
CCOC(=O)c1ccc(N/C=C/C(=O)c2ccccc2)cc1	93	n	84	95	n	n	n	57	n	67	n
COc1ccc(C(C(=O)NC(C)(C)C)N(Cc2cccnc2)C(=O)CCC(=O)Nc2cc(C)on2)cc1 (stereo not given)	n	n	n	n	x	n	x	x	x	x	x
COc1ccccc1C1Nc2cccc3cccc(c23)N1	60	n	n	n	n	n	n	n	n	n	n
O=C(COC(=O)c1ccc([N+](=O)[O-])s1)NCc1ccc(F)cc1	76	n	67	52	n	n	n	85	n	n	n
CCCC(=O)Nc1ccc(C#Cc2ccccc2)cc1	n	n	n	51	n	n	n	n	n	n	n
COc1cc(OC)c(C2Nc3cccc4cccc(c34)N2)c(OC)c1	58	n	n	n	x	n	n	n	n	n	n
Cn1c(-c2ccc(Br)o2)nc2cc(Br)ccc21	95.5	n	85.2	83.5	n	n	n	89.7	90.6	89.1	n
C/C(=N\OC(=O)c1ccc(Cl)c(Cl)c1)c1sc(C)nc1C	51	n	n	n	n	n	n	n	n	n	n
